D2 PAM-1 = positive allosteric modulators of human D2 dopamine receptor. AID 485347. HEK293 T-REx D2, calcium flux, EC20 dopamine potentiation. potentiation, % at 10 µM. hit rate 0.34% among 340,000. P14416;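 active = potentiation over 3 SD above the plate norm, cut at about 30% in these data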
Target sequence (P14416 whole entry, looked up): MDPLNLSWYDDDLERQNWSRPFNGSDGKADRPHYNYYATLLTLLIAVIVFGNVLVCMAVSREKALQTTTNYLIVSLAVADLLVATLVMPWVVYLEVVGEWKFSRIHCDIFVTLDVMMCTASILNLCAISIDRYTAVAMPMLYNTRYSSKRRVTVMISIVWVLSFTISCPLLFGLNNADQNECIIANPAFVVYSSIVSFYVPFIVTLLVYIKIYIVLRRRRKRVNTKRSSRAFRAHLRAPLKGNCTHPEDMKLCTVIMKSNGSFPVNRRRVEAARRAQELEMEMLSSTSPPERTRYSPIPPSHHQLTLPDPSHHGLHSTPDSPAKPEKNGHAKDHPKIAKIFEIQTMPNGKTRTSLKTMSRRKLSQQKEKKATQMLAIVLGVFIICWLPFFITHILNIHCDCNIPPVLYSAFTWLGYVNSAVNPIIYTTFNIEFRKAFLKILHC
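Calcium flux readout, no-wash dye, 1 read/s. Inducible HEK293 Trex D2 line, overnight 30 C. Compound alone 180 s (agonist flags), then EC20 dopamine, another 180 s to score potentiation.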
D2 ag-1 = D2 dopamine receptor (human) agonism | P14416 | HEK293 T-REx D2 cells, calcium flux agonist mode | activation, % at 2 µM | hit rate 0.53% among 340,000 | AID 485358;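 active = activation over 3 SD above normal in the single-dose calcium agonist read, cut at about 30% in these data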
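In this primary screen, compounds producing a positive calcium signal within 180 s of addition to tetracycline-induced, force-coupled HEK293 Trex D2 cells are flagged; cells are dye-loaded with a no-wash calcium kit beforehand.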
D2 ag-2 = activates the human D2 dopamine receptor. P14416. DiscoveRx PathHunter D2 beta-arrestin, luminescence, 90 min; 100% = 57 uM dopamine signal. activation, % (test concentration not listed). hit rate 0.084% among 360,000; in the data active = activation above about 40%; inconclusive = between about 15% and that limit
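DiscoveRx PathHunter D2 beta-arrestin cells (2,100/well) attached overnight, then compound-stimulated 90 min at 37 C in HBSS/10 mM HEPES/0.1% Tween-20 buffer; beta-galactosidase complementation read by luminescence after 1 h at ambient temperature. Dopamine 57 uM final (EC100) as control.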
D2 PAM-2 = potentiates the human D2 dopamine receptor allosterically; P14416; DiscoveRx D2 beta-arrestin cells, luminescence, 90 min; 100% = 57 uM dopamine signal; potentiation, % (concentration not given with the values); hit rate 0.23% among 360,000; AID 624464; in the data active = potentiation above about 50%; inconclusive = mostly about 30% to 49%
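PathHunter beta-arrestin assay in DiscoveRx D2 cells. Compounds were added with an EC20 of dopamine (50 nM final) for 90 min at 37 deg C. Luminescence was read 1 h after detection reagent, with 57 uM dopamine as the EC100 control.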
D2 antagonist = antagonizes the human D2 dopamine receptor. P14416. HEK293 TREx D2 cells, calcium flux, dopamine EC80. inhibition, % at 10 µM. hit rate 2% among 340,000; in the data active = inhibition above about 30%; inactive = below that, where a call was filed
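Calcium mobilization kinetics were recorded at 1 s intervals in tetracycline-induced HEK293 T-REx D2 cells, first for 180 s after compound addition and then 180 s after EC80 dopamine.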
Of the large screens only hits and unclear results are named; the others gave an inactive call. Shown are actives, neighbours in structure and some others; about 2.4% of the full set was active somewhere.

NS(=O)(=O)c1ccc(NC(=O)CSc2nc3ccccc3n2-c2ccccc2)cc1	D2 antagonist 31
Cn1c(=O)c2[nH]c(-c3ccccc3Cl)c(O)c2n(C)c1=O	none (no result: D2 PAM-1, D2 ag-1, D2 antagonist)
Cc1ccc(-c2csc3ncnc(N4CCN(Cc5ccccc5)CC4)c23)cc1	none (no result: D2 PAM-1, D2 ag-1, D2 antagonist)
Fc1ccc(NC(=S)N/N=C/c2cccc(Br)c2)c(F)c1	D2 PAM-1 48
CC(C)NC(=O)c1ccc(Cn2c(SCC(N)=O)nc3ccccc3c2=O)cc1	none (no result: D2 ag-2, D2 PAM-2, D2 antagonist)
CCOC(=O)Cn1cnc2c(nnn2-c2ccc(F)cc2)c1=O	D2 antagonist 32
CN(C)CCNC(=O)c1cc2c(=O)n(C)c3ccccc3c2n1C	D2 PAM-1 33
CCC(=O)N1CCCc2cc(S(=O)(=O)N3CCN(c4ncccn4)CC3)ccc21	D2 antagonist 31
Cc1nc2ccc(-c3nc4ccccc4o3)cc2[nH]1	none
Cc1cc(C)n(-c2nnc(Nc3ccc(C(C)C)cc3)c3ccccc23)n1	none (no result: D2 ag-2, D2 PAM-2, D2 antagonist)
CC(=O)c1cccc(NC(=O)CN2C(=O)CC(c3ccc(C)cc3C)=Nc3ccccc32)c1	none (no result: D2 ag-2, D2 PAM-2, D2 antagonist)
Cc1ccc(N=Cc2sc(O)c3ccccc23)cc1	D2 ag-1 65
CCc1nc(SCC(=O)Nc2cc(C)ccc2OC)c2c(C)c(C)sc2n1	D2 antagonist 44
CCc1ccc(N=c2c([N+](=O)[O-])nn(-c3ccc4c(c3)OCCO4)n2O)cc1	D2 PAM-2 inconclusive
COc1cc(CNc2cccc(C(=O)O)c2)cc(Br)c1OCC(=O)NC(C)(C)C	D2 antagonist 60
CC1(C)C(=O)N(CC(=O)Nc2cccc(F)c2)c2ccc(S(=O)(=O)N3CCCCC3)cc21	none (no result: D2 ag-2, D2 PAM-2, D2 antagonist)
OC1(c2ccc(Br)cc2)CCN(Cc2cccc(Br)c2)CC1	D2 antagonist 102.8
Fc1ccc(-n2cc(CNCCc3ccccn3)c(-c3ccccc3Cl)n2)cc1	D2 antagonist 79.0
Cn1c(-c2ccccc2)c(C(=O)CCl)c2ccccc21	D2 PAM-1 38.8
O=C(NC1CCN(S(=O)(=O)c2ccc(F)cc2)CC1)c1ccco1	none
O=S(=O)(NCC1CCCO1)c1ccc(S(=O)(=O)N(Cc2ccccn2)C2CC2)cc1 (stereo not given)	D2 antagonist 74.1
CCN(CC)CCCNC(=O)c1cc2c(=O)n(C)c3ccccc3c2n1C	none
Cc1cccc2cc(CN(Cc3ccc(F)cc3)Cc3nnnn3C3CCCC3)c(=O)[nH]c12	none
O=C(O)CCC(=O)N1CCN(Cc2ccc3c(c2)OCO3)CC1	none
Cc1ccc(S(=O)(=O)c2cn(C)c3cc(N4CCCCCC4)c(F)cc3c2=O)cc1	none (no result: D2 ag-2, D2 PAM-2, D2 antagonist)
Cc1ccc(N=c2c([N+](=O)[O-])nn(-c3ccccc3)n2O)c(C)c1	D2 PAM-2 55
Cc1oc(-c2cccs2)nc1CN1CCC(c2ccccc2)CC1	D2 antagonist 83
O=C(CCCn1c(=O)[nH]c2ccsc2c1=O)N1CCN(c2cccc(C(F)(F)F)c2)CC1	none (no result: D2 ag-2, D2 PAM-2, D2 antagonist)
OCC[C@@H]1C[C@H](O)[C@@H](O)[C@@]2(Cc3ccccc3CO2)O1	none
Cc1nn(Cc2ccc([N+](=O)[O-])cc2)c(=O)n1-c1cccc(Cl)c1	D2 antagonist 32.5
COc1cc(-c2onc3ccc(Br)cc23)cc(OC)c1OC	D2 ag-2 inconclusive, D2 PAM-2 59
O=C(c1ccccc1F)N1CCCc2ccccc21	D2 PAM-1 39
COC(=O)c1[nH]c2ccccc2c1NC(=O)C(C)N1CCOCC1 (stereo not given)	none (no result: D2 ag-1, D2 antagonist)
CCN(CC)C(=O)c1cc(S(=O)(=O)N2CCCCC2)c[nH]1	D2 antagonist 33
Cc1cc2c(n1-c1ccc(C(=O)NCCc3ccc(Cl)cc3)cc1)CCC(C)C2 (stereo not given)	none (no result: D2 ag-2, D2 PAM-2, D2 antagonist)
COc1cccc(CC2(CO)CCN(Cc3ccc4cccc(F)c4n3)CC2)c1	D2 antagonist 61.6
Cc1cc2oc(=O)c(CC(=O)NCCc3ccccc3F)c(C)c2c2occ(C(C)(C)C)c12	none (no result: D2 ag-2, D2 PAM-2, D2 antagonist)
Cc1c(C(=O)Nc2cccc(C(F)(F)F)c2)sc2nc[nH]c(=O)c12	none (no result: D2 ag-2, D2 PAM-2, D2 antagonist)
CSc1ccc(S(=O)(=O)NCC(=O)OCC(=O)NCCc2ccccc2)cc1[N+](=O)[O-]	D2 antagonist 33.2
COc1ccc(NC(=O)C(=O)c2cc(C)n(-c3ccc(C)cc3)c2C)cc1Cl	none (no result: D2 ag-2, D2 PAM-2, D2 antagonist)
COc1ccc(CCN(C)C/C=C/c2ccccc2[N+](=O)[O-])cc1OC	D2 antagonist 57.3
COc1ccc2c(c1)c1c(c(=O)n(-c3ccc(OC)c(OC)c3)c(=O)n1Cc1ccccc1F)n2C	none (no result: D2 ag-2, D2 PAM-2, D2 antagonist)
CN(C)S(=O)(=O)c1ccc(Cl)c(NC(=O)CN2CCCC2)c1	D2 antagonist 36
O=C(Nc1ccc(Br)cc1)N1CCC(CN2CCCC2)CC1	none (no result: D2 ag-2, D2 PAM-2, D2 antagonist)
C=CC(C)(C)c1[nH]cnc1/C=C1\NC(=O)C(C(C)C)NC1=O (stereo not given)	D2 antagonist 76.1
COc1cc(/C=N/NC(=O)c2cccc3ccccc23)cc(OC)c1OC	D2 antagonist 30.4
COc1ccccc1NC(=S)N(CCCN(C)C)Cc1cc2cc3c(cc2[nH]c1=O)OCO3	none (no result: D2 ag-1)
CCOC(=O)Cn1c(=O)n(CC2CCCO2)c2nc(-c3ccc(CC)cc3)nc(C(N)=O)c21 (stereo not given)	none (no result: D2 ag-2, D2 PAM-2, D2 antagonist)
COc1ccccc1N1CCN(C2CCCN(Cc3c(F)cccc3F)C2)CC1 (stereo not given)	D2 antagonist 53.1
Cc1ccc2c(c1)-c1onc(C(=O)N3CCN(c4ccc(Cl)cc4)CC3)c1CO2	none (no result: D2 ag-2, D2 PAM-2, D2 antagonist)
Cc1ccc(NC(=S)NC2CC3CCCC(C2)N3Cc2cccs2)cc1 (stereo not given)	D2 antagonist 71.9
COc1ccc(NC(=S)N(CCCN2CCCC(C)C2)Cc2cccs2)cc1 (stereo not given)	D2 antagonist 49.3 (no result: D2 PAM-1)
CCOC(=O)N1CCC(NC(=O)CS(=O)(=O)Cc2nc(-c3cccc(OC)c3)oc2C)CC1	D2 PAM-1 96.6
CC(Sc1nnc(-c2ccccc2F)n1C1CC1)C(=O)NC(N)=O (stereo not given)	D2 antagonist 45
Cc1cccn2c(=O)c3cc(C#N)c(=O)n(Cc4cccnc4)c3nc12	D2 antagonist 41
Cn1cc(CC(=O)NCc2ccc(F)cc2)c2ccccc21	none
O=C1NC(NS(=O)(=O)c2ccccc2)(C(F)(F)F)C(=O)N1c1ccc(F)cc1 (stereo not given)	D2 antagonist 32.9
Cc1sc2ncnc(N3CCC(C(=O)NNC(=O)COc4ccc(Cl)cc4)CC3)c2c1C	none (no result: D2 PAM-1, D2 ag-1, D2 antagonist)
O=C(Nc1cccc(S(=O)(=O)C(F)F)c1)c1ccc(S(=O)(=O)N2CCCC2)cc1	D2 antagonist 59
Cc1ccc(C)c(NC(=O)CC2NCCNC2=O)c1 (stereo not given)	none (no result: D2 ag-2, D2 PAM-2, D2 antagonist)
COc1ccc(Cc2nn3c(Cn4nnc5ccccc54)nnc3s2)cc1	D2 antagonist 39.0
CCOC(=O)C(CC(=O)O)NCc1ccco1 (stereo not given)	none
COc1ccc(C(=O)NCCNC(C)=O)cc1S(=O)(=O)NCc1ccc(Cl)cc1	none
CC(C)CC(NS(=O)(=O)c1ccccc1)C(=O)O (stereo not given)	none
CCOc1ccc(Sc2cc(C(=O)NC(C)c3ccccc3)c3ccccc3n2)cc1 (stereo not given)	none (no result: D2 ag-2, D2 PAM-2, D2 antagonist)

Source: PubChem BioAssay (National Center for Advancing Translational Sciences (NCATS))
